# From PubChem
# CR mimetic SO: reduction of superoxide in aged yeast, primary screen, HTS | 0.18% of 330,000 active | S. cerevisiae aged cells, superoxide DHE fluorescence; active compounds read low | superoxide response (% of plate mean), % at 10 µM | AID 2690, 2010;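 active means superoxide response under a set limit, about three screen SD below normal, cut at about 65% in these data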;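 further: yeast aged for seven days with compound at 30 °C before DHE staining; 100% = average MFI of all compound-treated wells on the plate with controls excluded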
# PolyA inh: polyadenylation inhibitors in yeast reporter cells, primary screen, luminescence, S. cerevisiae; S. cerevisiae SKY197-pL101 polyadenylation reporter, beta-gal luminescence; efflux-impaired pdr1/pdr3 knockout yeast; score 100 = 6 SD above DMSO; activity score, % at 12 µM; 0.02% of 300,000 active;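 active means lowest replicate activity score at least 50, where 100 means six control SD above control mean; inconclusive means lowest score under 50 but half or more replicates reach 50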;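 further: yeast exposed to compound for 9 h at 30 °C; higher score means more reporter readthrough which indicates perturbed polyadenylation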
# SKKanGAS inh: S. pyogenes SKKanGAS growth inhibitors in kanamycin, primary screen, streptokinase expression inhibitor project, SKKanGAS strain, BacTiter-Glo luminescence; inhibition, % at 7.5 µM; 6 h; 1.3% of 300,000 active;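 active means mean replicate score, as percent of positive control median, at least 50; inconclusive means mean below 50 but one replicate at or above 50; inactive means mean and every replicate below 50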;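 further: strain carries kanamycin resistance gene driven by streptokinase promoter and grows in 40 µg/ml kanamycin; loss of luminescence reflects streptokinase promoter inhibition or plain growth inhibition; 0% = median of DMSO wells and 100% = positive control at its reference dose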
# Calb FLC: C. albicans growth inhibition with fluconazole, primary screen, CaCi-2 strain, Alamar Blue fluorescence. 0.57% of 300,000 active. C. albicans CaCi-2 (fluconazole-resistant clinical isolate) + fluconazole, 48 h. growth inhibition, % (concentration not given with the values);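 active means growth inhibition above about 58% in most replicates, limit read from the data, passing the limit was not always enough; inconclusive means exactly half the replicates above a set limit; inactive means most replicates below a set limit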;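 further: all wells also contain fluconazole at 8 µg/ml as a sub-toxic cotreatment; 0% = median of DMSO wells and 100% = median of geldanamycin control wells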
# Platelet DG rel: inhibitors of platelet dense granule secretion, primary screen, cell-based, MLPCN, human platelets; human platelet-rich plasma, SFLLRN dense granule ATP release, luminescence; 0.22% of 300,000 active; inhibition, %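 (compounds screened at 7.5 µM in platelet-rich plasma)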;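 active means mean replicate score, as percent of positive control, at or above 50; inconclusive means mean below 50 but at least one replicate at or above 50; inactive means mean and every replicate below 50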
# * marks the source's active call; other numbers are inactive results; u = inconclusive; x = no result given; ! = a repeat was not active. Hits are enriched below; roughly 2% of the tested compounds scored in any of these assays.
SMILES,CR mimetic SO,PolyA inh,SKKanGAS inh,Calb FLC,Platelet DG rel
O=C(N/N=C/c1cc(Cl)cc([N+](=O)[O-])c1O)c1ccc2c(c1)OCO2,85.1,-17.0,2.3,-1.3,-4.9
Cc1ccc(S[C@@H](CCN2CC[C@H](C)CCC2=O)c2ccccc2)cc1,106.8,-6.4,12.2,1.9,7.3
CCOc1cccc(-c2cc(-c3n[nH]c(=S)n3CC)c3ccccc3n2)c1,114.3,-26.1,13.2,68.6*,3.9
Cc1cccc(NC(=O)c2ccc(NCC3CCCO3)c([N+](=O)[O-])c2)n1 (stereo unspecified),85.2,-11.5,1.0,-0.3,8.3
O=C(NCc1ccc2c(c1)OCO2)C1CCC(CNS(=O)(=O)c2ccccc2)CC1 (stereo unspecified),95.4,4.7,-31.4,-11.6,61.1*
Cc1ccc(NC(=O)NNC(=O)c2cc3ccccc3cc2O)cc1,118.8,-11.5,0.3,u,-15.9
O=C(CCc1ccccc1)NNC(=S)NC(=O)c1ccccc1,171.6,-61.5,63.9*,110.1*,6.3
O=C(c1cccc([N+](=O)[O-])c1)N1CCOCC1,92.1,11.3,9.1,0.8,-1.6
CCN(CC(=O)Nc1c(F)cccc1F)C(=O)C1CC1C (stereo unspecified),100.9,1.1,-2.1,0.2,-2.8
CCCCNC(=O)CSc1nc2cc(OC)c(OC)cc2c(=O)n1Cc1ccc(OC)cc1,93.9,2.3,7.9,3.0,4.9
Cc1ccc(NC(=S)Nc2ccc(C(C)C)cc2)cc1S(=O)(=O)N1CCCCCC1,80.3,4.3,55.5*,-1.6,0.3
C=CCn1c(SC(C)CC)nc(O)cc1=O (stereo unspecified),99.8,9.8,52.0*,-3.3,-2.8
O=C(COc1ccc(Cl)cc1Cl)Nc1ccc(C(=O)Nc2ccccc2C(=O)O)cc1,88.8,-10.1,61.6*,-1.1,0.7
Cn1c(NC(=O)c2cccc(Cn3cc(Cl)cn3)c2)nc2ccccc21,97.5,-3.2,15.8,29.2,1.3
CCC(=O)Nc1ccccc1C(=O)C(=O)Nc1ccccc1,106.4,3.8,5.5,-11.6,21.4
CNC[C@@H](CC1CCCCC1)NC[C@H](CC(C)C)NCCc1cccc(C(F)(F)F)c1,x,-0.1,87.5*,88.5*,-0.4
CN1CCN(C(c2ccc(C(F)(F)F)cc2)c2ccc3cccnc3c2O)CC1 (stereo unspecified),125.5,6.3,86.9*,97.4*,5.2
CCOC(=O)C1=C(COC(=O)COc2ccc(C#N)cc2)NC(=O)NC1C (stereo unspecified),98.7,12.0,-5.1,-6.3,14.2
CC(C)CC(=O)c1c[nH]c(C(=O)NCc2ccc(F)cc2)c1,82.2,0.3,-3.5,7.0,1.0
CC1(c2ccc(OC(F)F)cc2)NC(=O)N(CC(=O)N2c3ccccc3NC(=O)C2(C)C)C1=O (stereo unspecified),93.3,x,x,x,x
C=CCN(CC=C)S(=O)(=O)c1ccc(C(=O)Nc2nnc(COC)o2)cc1,86.0,8.8,4.2,114.0*,1.3
COc1ccc(OC)c(/C=N/NC(=O)c2[nH]ncc2Br)c1,71.3,1.9,-2.2,-7.7,10.0
Cc1ccc(NC(=O)CC(C)CC(=O)NCc2ccccc2)cc1Cl (stereo unspecified),97.6,-12.1,-9.0,21.3,x
O=c1c2ccccc2nc(N/N=C/c2c(O)ccc3ccccc23)n1O,116.6,22.5,29.3,106.1*,14.0
Clc1ccc(-c2csc(Nc3ccccc3)[n+]2Cc2ccco2)c(Cl)c1,x,-6.3,78.7*,-15.7,-1.9
SMILES,CR mimetic SO,PolyA inh,SKKanGAS inh,Calb FLC,Platelet DG rel
O=C(Nc1nc2ccccc2n1CCN1CCOCC1)c1ccc(COc2ccccc2Br)o1,88.7,-5.9,49.7*,18.2,-5.0
COc1cc(C(=O)NC(=S)Nc2ccc(NC(=O)c3ccco3)cc2)cc(OC)c1OC,89.3,-18.0,66.2*,10.7,8.5
O=C(Oc1c(Cl)cc(Cl)c2cccnc12)N1CCOCC1,106.5,-32.2,25.9,91.7*,-1.8
COc1c(S(=O)(=O)NCCCn2ccnc2)ccc(Cl)c1Cl,93.8,5.2,1.3,-3.5,-1.0
CN(Cc1nccn1C)C(=O)C1CCC(=O)N(Cc2cccc(C(F)(F)F)c2)C1 (stereo unspecified),94.8,-2.9,-7.9,-5.0,-1.4
O=c1ccc(N=Nc2ccccc2)ccc1O,102.0,-17.3,90.5*,101.0*,37.3
COc1ccc(CNCCNC(=O)c2ccco2)c(OC)c1OC,85.4,-13.7,-2.5,91.3*,-0.1
C[C@H]1COC(=O)[C@H](Cc2ccc(F)cc2)C/C=C\C[C@H](CC(=O)NCCO)C(=O)N1,80.7,x,x,x,x
CC(C)Sc1nnc(CNC(=O)C23CC4CC(CC(C4)C2)C3)n1C1CCCCC1,101.2,4.5,-6.7,-1.5,0.5
c1ccc(Nc2nc3ccccc3[nH]2)nc1,76.0,-11.9,62.2*,-9.1,5.5
Cc1ccc(-n2c(O)c(/C=N/NC(=O)C3COc4ccccc4O3)c3ccccc3c2=O)cc1 (stereo unspecified),96.7,1.7,100.9*,35.1,-8.5
CC(=O)N1CCc2cc(C(=O)CN3CCN(c4ccccc4F)CC3)ccc21,100.3,-5.1,0.9,2.9,0.9
CCn1cc(C(=O)N[C@H](C(=O)NCCCN2CCOCC2)C(C)C)c(=O)c2cc3c(cc21)OCO3,81.5,5.2,0.4,3.2,1.9
Cc1ccc(/C=N/Nc2nc3ccccc3[nH]2)s1,94.0,-4.3,6.7,u,13.9
CCN(CC)S(=O)(=O)c1ccc2c(c1)nc(CCC(=O)O)n2C,113.8,3.4,-6.6,0.1,60.5*
CCN(c1ccccc1)S(=O)(=O)c1ccc(OC)c(NC(=O)COc2ccc(C(C)=O)cc2)c1,102.5,5.7,x,-10.2,24.0
COc1ccc2c(n1)Sc1nc3ccccc3nc1N2,58.9*,-6.0,1.1,-0.4,-4.0
CCc1ccc(C2c3[nH]c4ccccc4c3CCN2C(=O)CN2CCN(CC)CC2)cc1 (stereo unspecified),100.9,-8.8,2.9,-9.7,-0.5
Fc1ccccc1COc1ccc(-c2nnn(Cc3ccccc3F)n2)cc1,103.9,-0.2,13.6,6.7,15.4
COc1cc(OC)cc(C(=O)NNC(=O)C(=O)Nc2cc(OC)c(Cl)cc2OC)c1,76.2,-10.0,53.9*,1.1,11.2
CCc1ccc2[nH]c(O)c(N=Nc3nc(-c4ccccc4)cs3)c2c1,107.5,-3.6,52.7*,6.6,0.1
Cc1ccc(NC(=O)C2CCN(S(C)(=O)=O)CC2)cc1Cl,91.2,0.2,5.8,-7.6,-5.4
